# Bioassay records from PubChem BioAssay.
# This excerpt belongs to a sample that is enriched for hits.
# LmPK inh: inhibitors of Leishmania mexicana pyruvate kinase; AID 1721; purified LmPK, Kinase-Glo ATP luminescence, 1 h; Potency, µM (doses to about 57.5 µM), inactives show at the highest dose activity change, negative = inhibition, hits mostly inhibitors; actives 0.37% (n = 290,000); note: potency is the fitted concentration of half-maximal effect; % is set by controls: 0 for no effect and ±100 for the full control effect
#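 Pyruvate kinase activity monitored as ATP production (luciferase luminescence). Conditions: 0.1 nM enzyme, 0.5 mM PEP, 0.1 mM ADP, 1 h, RT; normalized against uninhibited and no-enzyme wells.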
# Giardia FBPA inh: blocks Giardia fructose-bisphosphate aldolase activity | purified Giardia FBPA | actives 0.71% (n = 290,000) | AID 2451 | A8B2U2 | Potency, µM (highest dose often 59.6 µM), inactives show at the top dose activity, negative = inhibition, most hits filed as inhibitors; note: potency is the fitted concentration of half-maximal effect; % is set by controls: 0 for no effect and ±100 for the full control effect; nearly all actives have a fitted effect of over 55% in size
# Target sequence (A8B2U2 whole entry, looked up): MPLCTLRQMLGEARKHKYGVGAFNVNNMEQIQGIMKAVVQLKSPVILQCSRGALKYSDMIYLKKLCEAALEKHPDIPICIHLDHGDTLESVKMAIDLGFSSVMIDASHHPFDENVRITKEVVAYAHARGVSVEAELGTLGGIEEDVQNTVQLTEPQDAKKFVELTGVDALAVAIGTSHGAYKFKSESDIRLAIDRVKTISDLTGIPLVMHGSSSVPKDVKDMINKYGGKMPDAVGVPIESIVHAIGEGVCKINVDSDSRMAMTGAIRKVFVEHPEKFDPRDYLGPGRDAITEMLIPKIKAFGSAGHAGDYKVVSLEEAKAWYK
#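 40 nM FBPA preincubated 10 min at RT with compound (up to 57.5 uM final), then substrate plus GAPDH/TPI/NAD/arsenate coupling and diaphorase/resazurin added. Fluorescence read after 20 min at RT, 525/598 nm.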
# Shiga inhibitor: blocks Shiga toxin action in Vero cells; actives 9.2% (n = 290,000); Vero cells, Shiga toxin protein synthesis inhibition reporter; AID 2315; inhibition, % at 38.7 µM; in the data active = inhibition mostly above about 28%, no sharp cut-off; inactive = mostly below about 43%; note: 0% is about no effect
# TbPYK inhibitor: blocks Trypanosoma brucei pyruvate kinase; Q57TT1; TbPYK enzyme, Kinase-Glo Plus ATP luminescence, 45 min; Potency, µM (doses to about 76.8 µM), inactives show at the top dose activity, negative = inhibition, actives largely listed as inhibitors; actives 0.12% (n = 410,000); AID 624173; note: potency is the fitted concentration of half-maximal effect; % is set by controls: 0 for no effect and ±100 for the full control effect; nearly all actives have a fitted effect of over 50% in size
#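 Screened from lowest to highest concentration, compounds were pinned into TbPYK/substrate mixtures, and ADP (130 uM final) was added. Plates sat at room temperature for 45 min prior to Kinase-Glo Plus detection by luminescence.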
# RE007 growth inh: less growth of the S. pombe RE007 Vpr strain; Potency, µM (highest dose often 92.2 µM), inactives show top-dose activity change, negative = less growth, actives largely listed as inhibitors; actives 0.21% (n = 360,000); S. pombe RE007 Vpr strain, BacTiter-Glo ATP luminescence, 24 h; AID 651644; active = well fitted falling curve with a large enough effect; inconclusive = small, poorly fitted or top-dose-only effect; inactive = no such curve, though single readings can be large or run the other way; note: potency is the fitted concentration of half-maximal effect; % is set by controls: 0 for no effect and ±100 for the full control effect; nearly all actives have a fitted effect of over 50% in size
#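 Fission yeast strain RE007, carrying one chromosomally integrated HIV-1 vpr copy, was seeded at OD 0.01 in PMG+AL medium with 23 nL pinned compound. After 24 h at 30 °C and 99% humidity, viability was read by BacTiter-Glo luminescence.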
# CHX counter: counter-screen for Shiga toxin inhibitors: cycloheximide protein synthesis inhibition; cell reporter, cycloheximide protein synthesis inhibition counterscreen; max response, %; actives 12% (n = 300,000); AID 2314; in the data active = max response mostly above about 13%, no sharp cut-off; inactive = mostly below about 14%; note: read at 38.3 µM for the half of the compounds with a filed dose; 0% is about no effect
# Numbers without * were called inactive; ? = inconclusive; / = no result shown; [ ] = another dose, or the depositor's remark. Unless noted, calls come from the whole dose curve; as a rule, active = well fitted curve in the direction sought with a large enough effect; inconclusive = small, poorly fitted or top-dose-only effect, or another doubt; inactive = no such curve, though single readings can be large; an effect the other way counts as inactive or inconclusive.
SMILES,LmPK inh,Giardia FBPA inh,Shiga inhibitor,TbPYK inhibitor,RE007 growth inh,CHX counter
CCOc1ccc2c(c1)sc1nc(=O)n(-c3ccc(Cl)c(Cl)c3)c(=O)n12,/,/,/,-3%,/,/
Cc1cccc(-c2nc(Cn3c(SCc4cc(C)ccc4C)nc4ccncc43)c(C)o2)c1,/,/,/,-15%,/,/
O=C(CSc1cccc[n+]1[O-])Nc1cc([N+](=O)[O-])ccc1Cl,0%,-1%,-7,7%,-6%,-3
COCCNc1ccnc(-c2ccccc2C(F)(F)F)n1,/,-3%,/,/,/,/
Cc1c(C(=O)OCC(=O)N(C)c2ccccc2)oc2ccccc12,-5%,-3%,50*,-5%,-10%,28*
CCN(C(=O)Cn1c(=O)n(Cc2ccccc2)c(=O)c2c1c1cc(OC)ccc1n2C)c1ccccc1,/,/,/,0%,/,/
CCOc1ccc(C(=O)/C=C/Nc2ccc(S(=O)(=O)Nc3onc(C)c3C)cc2)cc1,0%,12%,85*,-11%,10%,20*
COCCNC(=O)C1(S(=O)(=O)c2ccccc2)CC=CC1,-2%,3%,25,-10%,-6%,13*
Cc1cccc(C)c1NC(=O)C1CC2CCC1C2 (stereo unspecified),/,/,/,1%,0%,/
Cc1cc(-c2cc(-c3ccc(Cl)cc3)nc(N)c2C#N)co1,-3%,?,9,?,45µM*,-4
CC(C)(C)C1C/C(=C/c2ccccn2)C(=O)/C(=C/c2ccccn2)C1 (stereo unspecified),0%,?,-23,6%,-11%,-11
CCN(CC)c1ccc(-c2nc3cnccc3n2C)cc1,-5%,-13%,135*,-7%,-21%,33*
O=C(Nc1nnc(C2CC2)s1)C1CC(=O)N(c2ccc3c(c2)OCCO3)C1 (stereo unspecified),7%,4%,31*,-2%,-7%,31*
COc1ccc(-n2nc(C(=O)Nc3cc(C)ccn3)c3c4ccccc4n(C)c3c2=O)cc1Cl,/,/,/,0%,/,/
O=C(Cn1nnc2ccccc2c1=O)NCCc1ccccc1,-4%,1%,25*,-7%,0%,15
Cc1[nH]n(C(N)=S)c(=O)c1N=Nc1cccc([N+](=O)[O-])c1C,0%,22%,51*,-2%,-3%,57*
Cc1cc(NC(=O)c2ccc(Br)c([N+](=O)[O-])c2)no1,-6%,0%,28,-1%,-20%,20
COc1ccc(CNc2cc(-c3ccccc3CN(C)C)ncn2)c(OC)c1,/,-8%,/,/,/,/
Cc1cc(Cl)ccc1NC(=O)c1cccc(NC(=O)N2CCSc3ncccc32)c1,/,/,/,3%[15.4 µM],/,/
CC(C)CC(=O)N/C(N)=N/c1nc2ccccc2o1,4%,4%,103*,1%,-18%,51*
COCC(=O)N1CCC[C@@]2(CCN(c3ccccn3)C2)C1,/,-8%,/,0%,/,/
O=c1c(/C=N/N2CCOCC2)c(O)n(-c2ccccc2)c(=S)n1-c1ccccc1,-3%,4%,-32,-3%,9%,17*
CC/C(=N\Nc1ccccc1[N+](=O)[O-])c1ccc(O)cc1,-3%,-12%,58*,-4%,-7%,23*
Fc1ccccc1COc1ccc(-c2nnn(Cc3ccccc3F)n2)cc1,11%,-2%,13,-4%,-19%,-1
CC[n+]1ccc(/C=C/c2ccc(N(C)C)cc2)c2ccccc21,16µM*,-14%,-24,?,13µM*,-5
SMILES,LmPK inh,Giardia FBPA inh,Shiga inhibitor,TbPYK inhibitor,RE007 growth inh,CHX counter
CC1Cc2ccccc2N1C(=O)/C=C/c1cccc(F)c1 (stereo unspecified),-17%,-7%,87*,2%,-28%,45*
COc1ccc(C=CC(=O)c2ccc(OCc3ccccc3)c(OC)c2)cc1OC,/,/,/,-11%,3%,/
COc1ccc(/C=C2\SC(=S)N(CCC(=O)Nc3cccc(O)c3)C2=O)cc1,-4%,7%,62*,-1%,-7%,39*
O=C(Nc1ccccc1O)c1ccc(C(=O)c2ccccc2)o1,3%,0%,35*,3%,-5%,27*
COc1ccc(C2c3[nH]c4ccc(OC)cc4c3CCN2C(=O)Nc2ccccc2)cc1 (stereo unspecified),/,/,/,1%,/,/
COc1ccc(N2CCN(Cc3nnc(-c4cccc(Br)c4)o3)CC2)cc1,/,/,/,2%,/,/
O=C(OCC(=O)N1CCCC1)c1cccc(Br)c1,3%,1%,54*,-2%,6%,20*
Cc1ccc(O)c(-c2cc(-c3cccc(Br)c3)n[nH]2)c1,-5%,3%,98*,-7%,?,45*
FC(F)(F)c1ccccc1-n1c(-c2ccco2)n[nH]c1=S,-8%,?,30*,?,1%,21*
CC(C)CC(CSc1ccc(Br)cc1)N1CCN(CC(C)C)CCC1=O (stereo unspecified),/,12%,108*,/,/,80*
COCCn1c(C)cc(C(=O)COc2ccc(C)nc2[N+](=O)[O-])c1C,2%,-12%,57,-20%,-10%,18
O=C(COc1ccc(Cl)cc1Cl)OCC(=O)N1CCCc2ccccc21,1%,-2%,-11,5%,4%,-3
O=C(NN=C1CCCC1)c1ccc(Cl)cc1,-9%,9%,72*,-10%,-7%,41*
c1ccc(-c2noc(COc3ccc4c(c3)OCO4)n2)cc1,4%,0%,55*,-11%,-14%,26*
O=C(O)C1CC=CCC1C(=O)N1CC=C(c2ccccc2)CC1 (stereo unspecified),0%,0%,44*,-15%,-10%,29*
COc1ccccc1N=Nc1ccc(N)c(C)c1,-2%,1%,91,7%,-13%,32*
O=C(Nc1ccc2c(c1)CCC2)c1ncoc1-c1ccccc1F,4%,-6%,79,1%,?,27*
Cc1ccc(NC(=O)c2ncc(Cl)c(Cl)c2Cl)cc1C,3%,4%,61,0%,-12%,40*
N/C(=N\OC(=O)CCN1C(=O)c2ccccc2C1=O)c1ccccn1,-6%,0%,15,7%,-20%,7
Cc1cccc(/C=N/NC(=O)C(C)Nc2cccc3ccccc23)n1 (stereo unspecified),0%,?,12,1%,-12%,16*
COCC(C)NC(=O)c1ccc2c(c1)S(=O)(=O)c1ccccc1C2=O (stereo unspecified),0%,/,-13,-6%,9%,9
CN(C)C(=O)COc1ccc2ccc(=O)oc2c1,3%,2%,13,-5%,0%,1
C[C@H](O)CO[C@H]1[C@H]2O[C@H]3[C@H](O)[C@@H](O)[C@@H](O[C@H]4[C@H](O)[C@@H](O)[C@@H](O[C@H]5[C@H](O)[C@@H](O)[C@@H](O[C@H]6[C@H](O)[C@@H](OC[C@H](C)O)[C@@H](O[C@H]7[C@H](O)[C@@H](OC[C@H](C)O)[C@@H](O[C@H]8[C@H](O)[C@@H](O)[C@@H](O[C@@H]([C@@H]1O)[C@@H](CO)O2)O[C@@H]8CO)O[C@@H]7CO)O[C@@H]6CO)O[C@@H]5CO)O[C@@H]4CO)O[C@@H]3CO,/,8%,/,/,/,/
CCOC(=O)c1c(S(=O)(=O)N2CCCC(C(=O)N3CCN(c4ccccc4)CC3)C2)c(C)n(C)c1C (stereo unspecified),/,/,/,1%,/,/
O=C(NCC(=O)N(Cc1ccccc1)C(C(=O)NC1CCCC1)c1ccncc1)c1ccco1 (stereo unspecified),7%,-1%,15,-3%,-13%,20*
CCN(C(=O)c1coc(=O)c(Br)c1)c1ccc2c(c1)OCO2,-1%,?,86*,?,-13%,27*
CCOc1ccc(CN2C(=O)c3ccccc3Sc3ccc(C(=O)O)cc32)cc1,/,/,/,4%,/,/
